According to the supplement of paper PMC6522484:
± gives the standard deviation of the averaged measurements.

Assays:
DLD1 [1] = test: cell viability (CellTiter-Glo) relative to plate median (fraction of plate median); higher = more viable cells; details: 5 µM; treatment time 24 h; reporter: 7TFP
Method in brief: (§1)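 Signals from firefly luciferase or CellTiterGlo readouts were normalised well by well to the plate median using webcellHTS2, additively and with no log transformation. They came from colorectal cancer cell lines stably holding lentiviral TCF/Wnt firefly luciferase reporters (7TFP or TCF4/Wnt), treated with library compounds at a final 5 µM for 24 h. The mean of two independent replicates is given.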

HCT116 = test: as above; details: 5 µM; treatment time 24 h; reporter: TCF4/Wnt
Method in brief: as §1

SW480 [2] = test: as above; details: 5 µM; treatment time 24 h; reporter: 7TFP
Method in brief: as §1

DLD1 [3] = test: TCF/Wnt firefly luciferase reporter signal relative to plate median (fraction of plate median); higher = higher Wnt reporter signal; details: 5 µM; treatment time 24 h; reporter: 7TFP
Method in brief: as §1

SW480 [4] = test: as above; details: 5 µM; treatment time 24 h; reporter: 7TFP
Method in brief: as §1

| Compound | cell viability (DLD1 [1]) | cell viability (HCT116) | cell viability (SW480 [2]) | TCF/Wnt firefly luciferase reporter signal (DLD1 [3]) | TCF/Wnt firefly luciferase reporter signal (SW480 [4]) |
| --- | --- | --- | --- | --- | --- |
| CC[C@H]1OC(=O)[C@H](C)[C@@H](O[C@H]2C[C@@](C)(OC)[C@@H](O)[C@H](C)O2)[C@H](C)[C@@H](O[C@@H]2O[C@H](C)C[C@H](N(C)C)[C@H]2O)[C@](C)(O)C[C@@H](C)C(=O)[C@H](C)[C@@H](O)[C@]1(C)O | 1.01 ± 0.05 | 0.986 ± 0.034 | 1 ± 0.028 | 0.924 ± 0.09 | 0.874 ± 0.051 |
| CO[C@H]1/C=C/O[C@@]2(C)Oc3c(C)c(O)c4c(O)c(c5c(nc6cc(C)ccn65)c4c3C2=O)NC(=O)/C(C)=C\C=C\[C@H](C)[C@H](O)[C@@H](C)[C@@H](O)[C@@H](C)[C@H](OC(C)=O)[C@@H]1C | 1.05 ± 0.093 | 1.1 ± 0.035 | 1.04 ± 0.042 | 1.05 ± 0.15 | 1.11 ± 0.071 |
| CN1C(C)(C)CCCC1(C)C | 0.993 ± 0.0099 | 0.939 ± 0.13 | 1.02 ± 0.059 | 0.982 ± 0.011 | 1 ± 0.025 |
| N=C(N)NCCCCNC(=N)N | 0.922 ± 0.0085 | 0.978 ± 0.1 | 0.965 ± 0.017 | 0.994 ± 0.14 | 1.04 ± 0.067 |
| Cc1scc2c1N(C(=O)CN1CCN(C)CC1)c1ccccc1NC2=O | 1.03 ± 0.073 | 1 ± 0.071 | 0.996 ± 0.034 | 0.984 ± 0.052 | 0.954 ± 0.04 |
| O=C1CC2(CCCC2)CC(=O)N1CCCCN1CCN(c2ncccn2)CC1 | 1.02 ± 0.028 | 0.895 ± 0.14 | 0.995 ± 0.021 | 1.07 ± 0.078 | 1.08 ± 0.021 |
| O=C(O)c1ccccc1 | 1.06 ± 0.096 | 1.02 ± 0.021 | 1.02 ± 0.014 | 1.12 ± 0.071 | 0.951 ± 0.037 |
| CCCc1cc(OC)c2c(c1)OCO2 | 0.961 ± 0.11 | 0.939 ± 0.014 | 0.976 ± 0.049 | 0.958 ± 0.034 | 0.964 ± 0.065 |
| COc1c2ccoc2cc2oc(=O)ccc12 | 1.02 ± 0.046 | 0.946 ± 0.018 | 0.978 ± 0.015 | 0.984 ± 0.093 | 1.01 ± 0.028 |
| CN(C)C(=O)C(CCN1CCC(O)(c2ccc(Cl)cc2)CC1)(c1ccccc1)c1ccccc1 | 0.892 ± 0.14 | 0.912 ± 0.033 | 0.983 ± 0.019 | 0.982 ± 0.28 | 0.816 ± 0.16 |
| CC(C)[C@@H]1CC[C@@H](C)CC1=O | 1.01 ± 0.033 | 1.16 ± 0.11 | 1.04 ± 0.028 | 0.906 ± 0.087 | 0.904 ± 0.037 |
| CC(=O)O[C@@H]1CO[C@H]2O[C@H]3[C@@H](C(C=O)=C[C@H](O)[C@@H]4C5=C(C(C)C)CC[C@]5(C)CC[C@@]34C)[C@@]2(O)C1=O [Striatal B] | 1 ± 0.17 | 0.89 ± 0.16 | 1.05 ± 0.021 | 1 ± 0.16 | 1.025 ± 0.0071 |
| CCN(CC)CCNC(=O)COc1ccc(OC)cc1 | 0.875 ± 0.03 | 0.928 ± 0.035 | 0.973 ± 0.038 | 1.09 ± 0.064 | 1.02 ± 0.029 |
| CC(C)c1ncc(Cc2ccccc2)[nH]c1=O [Phevalin] | 1.14 ± 0.22 | 1.07 ± 0.014 | 1.004 ± 0.0078 | 0.982 ± 0.019 | 0.922 ± 0.12 |
| NC(=O)N/N=C/c1ccc([N+](=O)[O-])o1 | 0.894 ± 0.04 | 0.827 ± 0.13 | 0.9805 ± 0.0064 | 0.973 ± 0.11 | 1.08 ± 0.028 |
